# LDHA block: LDHA (human) enzyme inhibition; purified LDHA, NADH/diaphorase-resazurin fluorescence; hits give low values; activity change, % (values are at about 110 or 230 µM); 480,000 tested, 0.15% active; AID 1347041; in the data active means activity change below about -30%; inconclusive means mostly about -25% to -30%;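 further: plate controls were DMSO wells for no effect and wells without enzyme for full effect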
#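 Enzyme activity of human lactate dehydrogenase 5 (2 nM; 0.06 mM NADH, 0.2 mM pyruvate, 5 min, RT) is measured via a resazurin/diaphorase fluorescence readout of residual NADH.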
# ALOX12 inh: inhibitors of human 12S-lipoxygenase ALOX12 | purified 12hLO, xylenol orange hydroperoxide absorbance | Potency, µM (titrated, usually from 108 µM), without a hit: at the highest dose activity change, negative = inhibition, actives largely listed as inhibitors | 580,000 tested, 1.1% active | AID 1671190; further: potency means the concentration at half of the fitted maximal effect; on the % scale 0 is the no-effect control and ±100 the full control effect
#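 Purified human 12hLO (150 nM final) in 25 mM Hepes, 0.01% Triton X-100, pH 7.0 was preincubated 15 min at room temperature with compound. Then 40 uM arachidonic acid was added, 30 min. Hydroperoxide was read by Fe-XO absorbance ratio 573/405 nm.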
# A549 tox: counter-screen for Nrf2 inhibitors: cytotoxicity in A549 cells; A549 ARE-Fluc cells, CellTiter-Fluor viability, 18-24 h; Potency, µM (series often up to 46 µM), for the others: top-dose activity change, negative = cytotoxicity, most hits filed as inhibitors; 390,000 tested, 0.16% active; further: potency means the concentration at half of the fitted maximal effect; on the % scale 0 is the no-effect control and ±100 the full control effect
#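 A549 ARE-Fluc cells in 5% FBS OPTI-MEM, 5000 cells/well, rested 2 h then exposed to compounds in concentration-response for 18-24 h at 37 °C. Viability by CellTiter-Fluor fluorescence (Ex 405/Em 525) after 30 min; luciferase luminescence (BugLite, 15 min, RT) read afterwards.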
# Nrf2 inh: Nrf2 pathway inhibition; Potency, µM (series often up to 46 µM), without a hit: at the highest dose activity change, negative = inhibition, most hits filed as inhibitors; A549 ARE-Fluc reporter, luciferase luminescence, 18-24 h; 360,000 tested, 2.1% active; further: potency means the concentration at half of the fitted maximal effect; on the % scale 0 is the no-effect control and ±100 the full control effect; nearly all actives have a fitted effect of over 60% in size
#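 Nrf2 function is reported as luminescence of an ARE-controlled luciferase in A549 cells. Compounds were tested at several concentrations, and a CellTiter-Fluor read on the same wells flagged cytotoxicity.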
# Nrf2 ARE act: Nrf2 pathway activation; 410,000 tested, 0.31% active; AREc32 ARE-luciferase reporter (MCF7-derived line), luminescence, 24 h; Potency, µM (top dose mostly 46.1 µM), for inactives: top-dose activation, most hits filed as activators; AID 624171; further: potency means the concentration at half of the fitted maximal effect; % of control where 0% means no effect; nearly all actives have a fitted effect of over 65% in size
#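 AREc32 cells carrying an ARE-driven firefly luciferase, 1000 cells/well in OPTI-MEM with 5% FBS, dosed after overnight attachment and incubated 24 hr at 37 deg C. Steady-Glo luminescence read after 30 min at RT.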
# IDH1 R132H inh: blocks human mutant IDH1 R132H enzyme | O75874 | IDH1-R132H enzyme, NADPH consumption, diaphorase/resazurin fluorescence | Potency, µM (highest dose often 76.6 µM), without a hit: at the top dose activity change, negative = inhibition, usual class: inhibitors | 390,000 tested, 0.093% active; further: potency means the concentration at half of the fitted maximal effect; on the % scale 0 is the no-effect control and ±100 the full control effect; nearly all actives have a fitted effect of over 65% in size
# Target sequence (O75874 whole entry R132H, stated change not applied): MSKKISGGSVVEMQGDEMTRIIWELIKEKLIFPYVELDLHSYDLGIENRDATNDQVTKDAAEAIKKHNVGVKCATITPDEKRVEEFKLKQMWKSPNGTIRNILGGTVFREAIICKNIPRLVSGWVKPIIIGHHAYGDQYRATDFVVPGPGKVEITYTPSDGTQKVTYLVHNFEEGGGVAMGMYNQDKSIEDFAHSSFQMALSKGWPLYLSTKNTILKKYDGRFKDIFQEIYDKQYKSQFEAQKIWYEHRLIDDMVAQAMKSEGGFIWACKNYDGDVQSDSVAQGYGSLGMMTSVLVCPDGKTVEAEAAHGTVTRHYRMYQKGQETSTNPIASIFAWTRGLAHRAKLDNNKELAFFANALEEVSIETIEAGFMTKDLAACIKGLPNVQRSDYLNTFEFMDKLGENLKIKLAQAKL
#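 IDH1-R132H (0.5 ug/mL) preincubated 30 min with compound, then NADPH (0.016 mM) and alpha-KG (2 mM) added; 80 min at RT, pH 7.5. Remaining NADPH coupled via diaphorase/resazurin to fluorescence (540/590 nm); concentration-response curves normalized to no-enzyme control.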
# Starred values were filed as active, the others as inactive; ? = inconclusive; nt = no result given; [ ] = dose if it differs, or a comment. Compounds with a hit are over-represented: about 2.7% of the library has one in this group of screens. Unless noted, the call rests on the fitted dose curve; in most records, active means well fitted curve in the direction sought with a large enough effect; inconclusive means small, poorly fitted or top-dose-only effect, or another doubt; inactive means no such curve, though single readings can be large; an effect the other way counts as inactive or inconclusive.
SMILES,LDHA block,ALOX12 inh,A549 tox,Nrf2 inh,Nrf2 ARE act,IDH1 R132H inh
COC(=O)C1=C(c2ccccc2OCc2ccccc2)C[C@@H]2CC[C@H]1N2C(=O)NCc1ccc(F)cc1,-4,-7%,?,23µM*,-1%,-14%
CCn1cc(CN2CCN(C(=O)Cc3c(C)noc3C)CC2)ccc1=O,nt,25%,nt,nt,nt,nt
O=C(NCc1ccc(F)cc1)[C@H]1CN2CCC1C[C@@H]2Cn1cc(-c2ccccn2)nn1 (stereo not given in full),nt,9%[176 µM],nt,nt,nt,nt
COC(=O)C1=C(c2ccc(F)cc2OCc2ccccc2)C[C@@H]2CC[C@H]1N2C(=O)NC1Cc2ccccc2C1,-4,?,-17%,16µM*,-1%,-6%
COC(=O)C1CN(C#N)N(c2ccc(Cl)cc2)C12c1ccccc1-c1ccccc12 (stereo not given),-4,nt,?,18µM*,-3%,-11%
COc1ccc(NS(=O)(=O)c2ccc3c(c2)oc(=O)n3C)cc1Cl,-9,0%,0%,15µM*,2%,4%
O=C(C(=O)N1CCOCC1)c1cn(Cc2c(F)cccc2Cl)c2ccccc12,-2,-1%,7%,10%,0%,-1%
CCCCc1cn(C[C@H]2C[C@@H]3CCN2C[C@@H]3C(=O)Nc2nccs2)nn1,nt,4%[176 µM],nt,nt,nt,nt
Cc1cc(C)c2[nH]c(C)c(CCN)c2c1,1,?,nt,nt,nt,nt
COC(=O)C1=C(c2ccc(-c3ccccc3)c(F)c2)C[C@@H]2CC[C@H]1N2C(=O)N1CCc2cc(OC)c(OC)cc2C1,-3,-22%,-14%,16µM*,3%,5%
Cc1ccc(OCCn2cccc2/C=C2/C(=O)NC(=O)N(Cc3ccco3)C2=O)cc1,7,35µM*,0%,?,10%,1%
CCCCCn1c(=O)c(C(=O)NCc2ccc(Cl)cc2)c(O)c2ccccc21,1,17%,-2%,?,0%,-5%
CCN(C(=O)CN1CC=C(c2ccccc2)CC1)C1CCS(=O)(=O)C1 (stereo not given),1,9%,nt,nt,nt,nt
CC(=O)OC1CC2OC3C=C(C)CCC3(C)C1(C)C21CO1 (stereo not given),nt,18%,nt,nt,nt,nt
O=C1NC(=O)N(Cc2ccco2)C(=O)/C1=C/C=C/c1ccco1,-5,40µM*,0%,-6%,?,-7%
C=C1C(=O)[C@@]23C[C@H]4[C@@H]5[C@@]6(C)CCC[C@@]57[C@@H]2[C@@H](O)[C@@H]1C[C@H]3[C@H]7N4C6,-3,-8%,13µM*,23µM*,-3%,-12%
COc1ccc2c(c1)C1(CCN(C(=O)c3ccc(C)c(F)c3)C1)C(=O)N2C (stereo not given),nt,33%,nt,nt,nt,nt
COc1ccc(CN(Cc2ccc(OC)cc2)C[C@H]2C[C@@H]3CCN2C[C@@H]3c2cc(C3CCCC3)nn2C)cc1,nt,9%,nt,nt,nt,nt
COC(=O)C1=C(c2ccc(F)cc2OCc2ccccc2)C[C@@H]2CC[C@H]1N2C(=O)NCCCc1ccccc1,0,5%,-17%,16µM*,-1%,-8%
CC(C)NS(=O)(=O)c1ccc(OCC(=O)N2CCN(Cc3ccc4c(c3)OCO4)CC2)c(Cl)c1,0,21%,-16%,?,2%,5%
COC(=O)C1=C(c2ccc(-c3ccccc3)c(F)c2)C[C@@H]2CC[C@H]1N2C(=O)N1CCC(O)CC1,-11,7%,-1%,?,4%,20%
COc1ccc(Cc2nccc3cc(OC)c(OC)cc23)cc1OC,-10,?,2%,15µM*,7%,8%
Cc1cc2c(cc(C(=O)N3CCC(C(=O)NC4CCCC4)CC3)n2Cc2c(F)cccc2Cl)o1,1,-25%,-22%,16µM*,1%,2%
C=Cc1cc(OC)c2c(c1)c(=O)oc1c2cc(OC)c2c(O)ccc(C3OC(C)C(O)C(C)(O)C3O)c21 (stereo not given),16,17%,5.2µM*,2.1µM*,-2%,?
Cc1cccc(CC(=O)N2CCN(Cc3ccc(=O)n(C)c3)CC2)c1,nt,30%,nt,nt,nt,nt
SMILES,LDHA block,ALOX12 inh,A549 tox,Nrf2 inh,Nrf2 ARE act,IDH1 R132H inh
O=C(Nc1ccc2n(c1=O)C[C@H]1C[C@@H]2CN(C(=O)NC2CCCCC2)C1)c1ccco1,nt,51%[176 µM],nt,nt,nt,nt
COc1ccc2c(c1)C1(CCN(S(=O)(=O)c3ccc4c(c3)CC(=O)N4C)C1)C(=O)N2C (stereo not given),nt,6%,nt,nt,nt,nt
CCOc1cncc(/C=C/CCNC)c1,nt,18µM*,nt,nt,nt,nt
O=C(O)c1sccc1Oc1ccc(F)cc1[N+](=O)[O-],2,-38%,-17%,23µM*,3%,-2%
CN1C(=O)CO[C@H]2CN(C3CCC3)C[C@H]21,nt,8%[176 µM],nt,nt,nt,nt
C=C1C(=O)O[C@H]2C[C@@H](C)[C@@H]3C=CC(=O)[C@@]3(C)C[C@H]12,-9,11%,?,21µM*,-3%,2%
CC[C@@H](C(=O)[C@@H](C)[C@@H](O)[C@H](C)[C@@H]1O[C@@H]([C@@H](CC)C(=O)O)CC[C@@H]1C)[C@H]1O[C@]2(C=C[C@@H](O)[C@]3(CC[C@@](C)([C@H]4CC[C@](O)(CC)[C@H](C)O4)O3)O2)[C@H](C)C[C@@H]1C,-3,-1%,4.6µM*,1.5µM*,1%,6%
CC(C)c1ccc(N2C(=O)NC(=O)/C(=C/c3cnc(-c4ccccc4)nc3)C2=O)cc1,-17,16µM*,0%,12%,3%,-5%
COc1ccccc1N1CCN(C(=O)[C@H]2CN3CCC2C[C@@H]3Cn2cc(CO)nn2)CC1 (stereo not given in full),nt,10%,nt,nt,nt,nt
CCn1nccc1C(=O)N1[C@H]2CC[C@@H]1c1cnc(-c3ccc(F)cc3)nc1C2,nt,0%,nt,nt,nt,nt
COc1ccc2[nH]c(C)c(CCNCc3cn(C)c4ccccc34)c2c1,-8,5.6µM*,0%,-14%,0%,8%
O=C1CO[C@H]2CN(Cc3ccccc3)C[C@H]2N1Cc1cccnc1,nt,-14%[176 µM],nt,nt,nt,nt
CN1CC[C@@]2(C)c3cc(O)ccc3N(C)[C@@H]12,12,-24%,23µM*,-4%,-2%,30%
c1ccc(-c2nc(N3CCOCC3)s[n+]2-c2ccccc2)cc1,-1,32µM*,20%,?,5%,1%
CSc1ncc(/C=C2/C(=O)NC(=O)N(c3ccc(C(C)C)cc3)C2=O)cn1,-10,?,10%,0%,0%,0%
Cc1ccc(-n2c(/C=C/c3ccco3)nc3ccccc3c2=O)cc1,-4,16µM*,nt,nt,nt,nt
O=C(O)c1cccc(C(=O)N2C[C@@H]3C[C@H](C2)c2ccc(NC(=O)C4CC4)c(=O)n2C3)c1,nt,0%[176 µM],nt,nt,nt,nt
